Bioassay records deposited in PubChem BioAssay by National Center for Advancing Translational Sciences (NCATS).
DT40 TDP1 CPT: DT40-hTDP1 cell growth loss with CPT; chicken DT40 Tdp1-/-;hTDP1 cells + 20 nM CPT, ATP luminescence, 48 h; Potency, µM (top dose mostly 46.2 µM), inactives show at the top dose activity change, negative = growth inhibition, hits mostly inhibitors; actives 12% (n = 420,000); further: potency means the concentration at half of the fitted maximal effect; on the % scale 0 is the no-effect control and ±100 the full control effect; nearly all actives have a fitted effect of over 55% in size
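Chicken DT40 Tdp1-/- cells complemented with human TDP1, 400 cells/well, exposed to compounds plus 20 nM camptothecin for at least 48 h at 37 C; viability read as ATP content by CellTiter-Glo luminescence.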
Chronic BCR inh: chronic active BCR signaling inhibition; ABC-DLBCL IkBa-CBG/CBR reporter, luminescence ratio, 4 h; actives 0.05% (n = 340,000); AID 493014; Potency, µM (doses to about 46.1 µM), for inactives: top-dose activity change, negative = inhibition, actives largely listed as inhibitors; active means well fitted inhibition curve with a large enough effect in the signal ratio, with a control signal flat, not every such curve was filed as active; inconclusive means small, poorly fitted or top-dose-only effect, or effect the other way, or a change in a side signal; the % refers to the signal ratio;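 further: potency means the concentration at half of the fitted maximal effect; plate controls were basal doxycycline-induced cells for no effect and cells given 10 µM MG132 for full effect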
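Doxycycline induced both beetle luciferases in TMD8 lymphoma cells; IKK-driven degradation limits the IkappaBalpha-fused green signal, while red luminescence normalises for cell number and nonspecific effects. Compounds tested up to 46 uM, 4 hrs.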
DT40 TDP1 no CPT: qHTS for Inhibitors of human tyrosyl-DNA phosphodiesterase 1 (TDP1): qHTS in cells in absence of CPT; DT40 Tdp1-/- hTDP1 cells, no CPT, ATP luminescence, 48 h; Potency, µM (top dose mostly 46.2 µM), for the others: at the top dose activity change, negative = growth inhibition, actives largely listed as inhibitors; actives 15% (n = 420,000); AID 686978, 2013; further: potency means the concentration at half of the fitted maximal effect; on the % scale 0 is the no-effect control and ±100 the full control effect; nearly all actives have a fitted effect of over 55% in size
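Compound effects on proliferation are scored in DT40 Tdp1-/-;hTDP1 cells in the absence of CPT. ATP levels (CellTiter-Glo luminescence) are recorded after a ≥48 hr, 37 °C incubation.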
MCF10A rerep: inducers of DNA re-replication in MCF 10A breast cells | MCF 10A DNA re-replication, Hoechst nuclear intensity, 48 h | Potency, µM (highest dose often 46.1 µM), for inactives: top-dose activity, positive = re-replication, usual class: activators | actives 2.9% (n = 350,000) | AID 624296; further: potency means the concentration at half of the fitted maximal effect; % of control where 0% means no effect; nearly all actives have a fitted effect of over 50% in size
SW480 rerep: inducers of DNA re-replication in SW480 colon cancer cells; SW480 DNA re-replication, Hoechst DNA content imaging, 48 h; actives 1.8% (n = 340,000); Potency, µM (titrated, usually from 46.1 µM), for the others: at the top dose re-replication activation, most hits filed as activators; AID 624297; further: potency means the concentration at half of the fitted maximal effect; % of control where 0% means no effect; nearly all actives have a fitted effect of over 55% in size
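Per well, 250 cells were exposed to pinned compound for 48 hr. Nuclear DNA was visualised with Hoechst (40 min, 37 C) and total object intensity recorded by fluorescence scanning.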
IL1B secr inh: inhibitors of inflammasome signaling (IL-1 beta secretion); THP-1 LPS/ATP IL-1B secretion, AlphaLISA, 16 h; stronger effect = lower value; activity change, % at 57.5 µM; actives 4.7% (n = 360,000); in the data active means activity change below about -50%; inconclusive means mostly about -30% to -49%; further: on the % scale 0 is the no-effect control and ±100 the full control effect
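THP-1 cells pretreated 1 hr with compounds (up to 57.5 uM final), then stimulated with LPS (250 ng/mL final) plus ATP (1.25 mM final); secreted IL-1B measured by AlphaLISA after 16 hr, decreased signal indicating inhibition.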
The depositor's hits bear a star; [ ] = another dose, or the depositor's remark. This is a sample that favours compounds with a hit; in the whole collection about 19% have one here. Unless noted, the call rests on the fitted dose curve; in most records, active means well fitted curve in the direction sought with a large enough effect; inconclusive means small, poorly fitted or top-dose-only effect, or another doubt; inactive means no such curve, though single readings can be large; an effect the other way counts as inactive or inconclusive.

Screening O=C(CSc1ccc(S(=O)(=O)N2CCOCC2)cn1)Nc1ccc(F)c(F)c1 returned DT40 TDP1 CPT 16µM*, Chronic BCR inh 5%, DT40 TDP1 no CPT 16µM*, MCF10A rerep 2%, SW480 rerep -8% and IL1B secr inh -15.
`O=S(=O)(c1ccccc1)N1CCC2(CCN(Cc3ccccc3)CC2)CC1` gave DT40 TDP1 CPT 13% and DT40 TDP1 no CPT -9%.
Screening CCOC(=O)C1=CCN(S(=O)(=O)c2ccc(F)cc2)C1c1ccccc1 (centres undefined) returned DT40 TDP1 CPT inconclusive, DT40 TDP1 no CPT 21µM* and IL1B secr inh 45.
Screening CN(Cc1ccccc1)C(=O)CN1C(=O)CSc2ccc(S(=O)(=O)N3CCOCC3)cc21 returned DT40 TDP1 CPT inconclusive, Chronic BCR inh 7% and DT40 TDP1 no CPT inconclusive.
`CCC(NC(=O)c1cc(COc2c(F)cccc2F)on1)c1ccncc1` (centres undefined) gave DT40 TDP1 CPT inconclusive, Chronic BCR inh 0%, DT40 TDP1 no CPT inconclusive, MCF10A rerep 0%, SW480 rerep -7% and IL1B secr inh 8.
Screening CN(C)NC(=O)c1ccc([N+](=O)[O-])s1 returned DT40 TDP1 CPT inconclusive, Chronic BCR inh -2%, DT40 TDP1 no CPT 16µM*, MCF10A rerep 12%, SW480 rerep 10% and IL1B secr inh 8.
For COc1cccc(CC2(CO)CCCN(Cc3cn[nH]c3-c3ccc(F)cc3)C2)c1 (centres undefined) the results were DT40 TDP1 CPT inconclusive, Chronic BCR inh 7%, DT40 TDP1 no CPT inconclusive, MCF10A rerep inconclusive, SW480 rerep 0% and IL1B secr inh inconclusive.
CC(=O)N(C(C)=O)n1c(C)nc2sc3c(c2c1=O)CCCC3 was read as DT40 TDP1 CPT -17%, Chronic BCR inh inconclusive, DT40 TDP1 no CPT 5%, MCF10A rerep inconclusive, SW480 rerep -9% and IL1B secr inh -16.
`COc1ccc(CCNC(=O)c2ccc(COc3ccccc3OC)o2)cc1` gave DT40 TDP1 CPT -19%, Chronic BCR inh inconclusive, DT40 TDP1 no CPT 12µM*, MCF10A rerep 13%, SW480 rerep -6% and IL1B secr inh -21.
For CCC(=O)c1ccc(OCC(=O)Nc2ccccc2N2CCCCC2)cc1 the results were DT40 TDP1 CPT 2.6µM*, Chronic BCR inh inconclusive, DT40 TDP1 no CPT 2.9µM*, MCF10A rerep -10%, SW480 rerep 0% and IL1B secr inh 4.
COc1cc(NC(=O)c2ccc3c(c2)OCCO3)ccc1NC(=O)c1ccccc1Cl was read as DT40 TDP1 CPT inconclusive, Chronic BCR inh 4%, DT40 TDP1 no CPT -26%, MCF10A rerep 12%, SW480 rerep 3% and IL1B secr inh -53*.
For COc1cccc(C(c2nnnn2C2CCCC2)N2CCN(C/C=C/c3ccccc3)CC2)c1OC (centres undefined) the results were DT40 TDP1 CPT inconclusive, DT40 TDP1 no CPT inconclusive and IL1B secr inh -16.
`CCCN1CCN(C(=O)c2cn(CC(C)C)c(=O)c3cc(OC)c(OC)cc23)CC1` gave DT40 TDP1 CPT -4%, Chronic BCR inh -20%, DT40 TDP1 no CPT -12%, MCF10A rerep 2%, SW480 rerep -2% and IL1B secr inh 22.
Screening C[N+](C)(CCOc1ccccc1)Cc1cccs1 returned DT40 TDP1 CPT 6% and DT40 TDP1 no CPT -25%.
For CCN(C(=O)Cn1cnc2c1c(=O)n(C)c(=O)n2C)C1CCCCC1 the results were DT40 TDP1 CPT -3%, Chronic BCR inh -4%, DT40 TDP1 no CPT 18%, MCF10A rerep 0%, SW480 rerep 4% and IL1B secr inh -10.
Screening CCOC(=O)Cc1csc(NC(=O)C(NC(=O)C2CCC(C)CC2)C(C)C)n1 (centres undefined) returned DT40 TDP1 CPT inconclusive, Chronic BCR inh inconclusive, DT40 TDP1 no CPT 8.2µM*, MCF10A rerep 2%, SW480 rerep 6% and IL1B secr inh 23.
CCOC(=O)c1[nH]c2c(c1-c1ccccc1)C(=O)CC(c1ccccc1)C2 (centres undefined) was read as DT40 TDP1 CPT -26%, Chronic BCR inh inconclusive, DT40 TDP1 no CPT inconclusive, MCF10A rerep inconclusive, SW480 rerep inconclusive and IL1B secr inh 13.
`Cc1ccc(S(=O)(=O)C=CS(=O)(=O)c2ccc(C)cc2)cc1` gave DT40 TDP1 CPT 1µM*, DT40 TDP1 no CPT 0.73µM* and IL1B secr inh -17.
CC1=C(C(=O)Nc2ccc(C)cn2)C(c2cnn(C)c2)C2=C(CCCC2=O)N1 (centres undefined) was read as DT40 TDP1 CPT -6%, Chronic BCR inh 2%, DT40 TDP1 no CPT -2%, MCF10A rerep 0%, SW480 rerep 0.52µM* and IL1B secr inh 4.
For O=C(c1noc2c1CCCC2)N1CCC(CO)(Cc2ccccc2Cl)CC1 the results were DT40 TDP1 CPT -27%, Chronic BCR inh -4%, DT40 TDP1 no CPT inconclusive, MCF10A rerep inconclusive, SW480 rerep 1% and IL1B secr inh -81*.
`Cc1ccc(Cn2c(=O)n(-c3ccccc3)c(=O)c3ccc(C(=O)NCc4ccco4)cc32)cc1` gave DT40 TDP1 CPT 12µM*, Chronic BCR inh 1%, DT40 TDP1 no CPT inconclusive, MCF10A rerep inconclusive, SW480 rerep -14% and IL1B secr inh 21.
For CCN1CCN(Cc2ccc(NC(=O)c3cc(NC(=O)c4cnn(-c5ccccc5)c4N)cc(OC)c3)cc2C(F)(F)F)CC1 the results were DT40 TDP1 CPT 21µM*, Chronic BCR inh inconclusive, DT40 TDP1 no CPT 21µM*, MCF10A rerep 15µM*, SW480 rerep 1%[9.22 µM] and IL1B secr inh 81.
`CCOc1ccccc1NC(=O)c1ccc(NC(=O)c2ccco2)cc1` gave DT40 TDP1 CPT inconclusive, Chronic BCR inh -12%, DT40 TDP1 no CPT 16µM*, MCF10A rerep -3%, SW480 rerep -9% and IL1B secr inh -58*.
COC(=O)c1ccc(NC(=O)CCS(=O)(=O)c2ccc3c(c2)NC(=O)C(C)S3)cc1 (centres undefined) was read as DT40 TDP1 CPT inconclusive, Chronic BCR inh 0%, DT40 TDP1 no CPT inconclusive, MCF10A rerep 6%, SW480 rerep 10% and IL1B secr inh 57.
`O=C(NCC(c1cccnc1)N1CCOCC1)C(=O)Nc1ccc(F)cc1` (centres undefined) gave DT40 TDP1 CPT -1% and DT40 TDP1 no CPT -13%.
`CCc1nnc(NC(=O)c2sc3nc4c(cc3c2N)CCCCC4)s1` gave DT40 TDP1 CPT inconclusive, Chronic BCR inh 16%, DT40 TDP1 no CPT inconclusive, MCF10A rerep 16µM*, SW480 rerep 8.2µM* and IL1B secr inh -8.
